Bioassay records as filed in PubChem.
The list is not random: actives were taken first. Their share in the collection is about 4.1%.
ssDAF-12 act – S. stercoralis DAF-12 activation, primary screen; hit rate 1% among 370,000; HEK293 ssDAF-12/GRIP1 lit1-tk-luc reporter, luminescence; % of 3 µM dafachronic acid response; AID 652126; activation, % at 6.8 µM;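 active means activation above the mean over all tested compounds plus 3 SD, cut at about 0.9% in these data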;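 further: 0% = DMSO-only wells and 100% = 3 µM delta7-dafachronic acid wells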
hgDAF-12 ag – activates the H. glycines DAF-12 receptor ligand-binding domain | HEK293 GAL4-hgDAF12 UAS-luciferase reporter, agonist luminescence; normalized to butyrate control | activation, % at 6.8 µM | hit rate 1.8% among 370,000 | AID 687014;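 active means activation above a cutoff set at the mean of all screened compounds plus 3 SD, cut at about 10% in these data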;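 further: 0% = DMSO wells and 100% = sodium butyrate wells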
DAX1 inh-1 – blocks DAX1 repression of SF-1 activated StAR promoter; hit rate 1.1% among 370,000; AID 652010; inhibition, % at 6.8 µM; HEK293T StAR-luciferase reporter, SF-1/DAX-1 repression relief;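 active means inhibition above the mean over all tested compounds plus 3 SD, cut at about 3.6% in these data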;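 further: 0% = DAX-1 cells with DMSO and 100% = cells lacking DAX-1 with DMSO; higher inhibition means more luminescence from relief of DAX-1 repression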
hcDAF-12 act – activators of H. contortus DAF-12 nuclear receptor. HEK293 hcDAF-12 lit1-tk-luc reporter, luminescence; 0% DMSO, 100% Δ7-dafachronic acid. activation, % at 6.8 µM. hit rate 1.4% among 370,000;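 active means activation above the mean of all tested compounds plus 3 SD, cut at about 5.5% in these data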;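 further: 100% = response to 3 µM Δ7-dafachronic acid high control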
DAX1 inh-2 – NR0B1 (DAX1) inhibition | P51843 | HEK293 Gal4-DAX1 luciferase reporter, luminescence | inhibition, % at 6.75 µM | hit rate 0.99% among 340,000;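 active means inhibition above the mean over all tested compounds plus 3 SD, cut at about 4.2% in these data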;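 further: 0% = DAX1-transfected cells with DMSO and 100% = empty-vector control cells with DMSO; inhibition shows as a rise in luminescence from relieved DAX1 repression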
Target sequence (P51843 207-470 limits assumed): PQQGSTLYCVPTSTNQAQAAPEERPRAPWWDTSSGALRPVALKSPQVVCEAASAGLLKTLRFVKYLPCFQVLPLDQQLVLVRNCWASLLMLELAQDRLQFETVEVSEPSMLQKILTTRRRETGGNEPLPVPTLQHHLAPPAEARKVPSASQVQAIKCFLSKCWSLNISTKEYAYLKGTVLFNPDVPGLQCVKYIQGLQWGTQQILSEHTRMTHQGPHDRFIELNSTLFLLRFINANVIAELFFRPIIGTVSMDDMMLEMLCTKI
DAX1 conf – NR0B1 (human) inhibition, confirmation | shares compounds with DAX1 inh-1 | HEK293T StAR-promoter luciferase reporter, SF-1/DAX-1 repression | inhibition, % at 6.8 µM | hit rate 87% among 2,400 | AID 652134;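 active means inhibition above the average of every tested compound plus 3 SD, cut at about 3.8% in these data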;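 further: 0% = DAX-1 cells with DMSO and 100% = no DAX-1 control cells with DMSO; active compounds raise luminescence by relieving repression of the StAR reporter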
SF1 AF2mut Luc – counter-screen for DAX1 inhibitors: nonselective inhibitors with SF-1 AF2 mutant | shares compounds with DAX1 inh-1 | HEK293 StAR-luciferase, luminescence | inhibition, % at 6.8 µM | hit rate 78% among 2,400 | AID 652136;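 active means inhibition above the mean of all tested compounds plus 3 SD, cut at about 3% in these data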;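 further: 0% = DAX-1 transfected cells with DMSO and 100% = cells without DAX-1 with DMSO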
LXRb hcDAF ctr – LXR-beta agonism as hcDAF-12 counter-screen. shares compounds with hcDAF-12 act. activation, % at 6.8 µM. HEK293 Gal4-LXR tk-luc reporter, luminescence, 24 h; normalized: DMSO 0%, positive control 100%. 3,400 tested, under 10 active;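 active means mean percent activation of the reporter above a cutoff set as the average over tested compounds plus their standard deviation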
hcDAF12 ag – confirmation of H. contortus DAF-12 agonists; shares compounds with hcDAF-12 act; HEK293 hcDAF-12 lit1-tk-luc reporter, luminescence; % of Δ7-dafachronic acid response; activation, % at 6.8 µM; hit rate 61% among 3,400;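 active means mean activation across triplicate tests above the threshold derived from the earlier primary screen, cut at about 5.5% in these data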;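 further: 0% = DMSO only wells and 100% = 3 µM Δ7-dafachronic acid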
hgDAF12 ag – hgDAF-12 agonism, confirmation assay; shares compounds with hgDAF-12 ag; HEK293 GAL4-hgDAF12 luciferase reporter, agonist mode; percent of butyrate response; activation, % at 6.8 µM; hit rate 80% among 3,300; AID 743050;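 active means mean activation over triplicate wells above the hit cutoff derived from the earlier primary screen, cut at about 11% in these data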;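 further: 0% = DMSO low control and 100% = 2 mM sodium butyrate high control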
LXRb DAF12 ctr – counter-screen for DAF-12 agonists: agonists of human LXR-beta; shares compounds with hgDAF-12 ag; HEK293 Gal4-LXR luciferase reporter, 24 h; activation, % at 6.8 µM; 3,300 tested, under 10 active;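 active means mean activation of the triplicate above a set limit carried over from the primary screen, none filed active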
* hit, by the source's call.

CC(C(=O)NC1CCCc2ccccc21)N1CCN(c2ccc(F)cc2)CC1 (stereo unspecified) was read as ssDAF-12 act 0, hgDAF-12 ag -1, DAX1 inh-1 -1, hcDAF-12 act 3 and DAX1 inh-2 -2.
For Cc1cccc(N2C(=O)C3C4C=CC(C5CC45)C3C2=O)n1 (stereo unspecified) the results were ssDAF-12 act 0, hgDAF-12 ag 2, DAX1 inh-1 0, hcDAF-12 act -1 and DAX1 inh-2 4.
`Cc1nc2sc(-c3ccccc3)cc2c(=O)[nH]1` gave ssDAF-12 act 1, hgDAF-12 ag 21*, DAX1 inh-1 6.1*, hcDAF-12 act 7.4*, DAX1 inh-2 -2, DAX1 conf 12*, SF1 AF2mut Luc 6.7*, LXRb hcDAF ctr 1, hcDAF12 ag 5.8*, hgDAF12 ag 12* and LXRb DAF12 ctr 1.
Cn1c(Cn2c(=O)sc3ccccc32)nnc1SCC(=O)NC1CCCCC1 was read as DAX1 inh-2 2.
For O=C(/C=C\Nc1ccccc1Br)c1ccc2c(c1)OCO2 the results were ssDAF-12 act 1, hgDAF-12 ag 17*, DAX1 inh-1 5.3*, hcDAF-12 act 9.4*, DAX1 inh-2 -5, DAX1 conf 9.6*, SF1 AF2mut Luc 2, LXRb hcDAF ctr 2, hcDAF12 ag 17*, hgDAF12 ag 16* and LXRb DAF12 ctr 1.
`Cc1cc(N2CCCCC2)n2ncc(-c3ccccc3)c2n1` gave ssDAF-12 act -1, hgDAF-12 ag 3, DAX1 inh-1 2, hcDAF-12 act 5 and DAX1 inh-2 -1.
C[C@H]1CN([C@@H](C)CO)C(=O)CCCn2cc(nn2)CO[C@@H]1CN(C)C(=O)c1ccc2ccn(C)c2c1 was read as ssDAF-12 act -1, hgDAF-12 ag -3, DAX1 inh-1 0 and hcDAF-12 act 0.
CC1=Nc2ccccc2N=C(N)C1c1ccccc1 (stereo unspecified) was read as ssDAF-12 act 1.5*, hgDAF-12 ag 18*, DAX1 inh-1 5.1*, hcDAF-12 act 7.4*, DAX1 inh-2 1, DAX1 conf 3.7*, SF1 AF2mut Luc 4.3*, LXRb hcDAF ctr 0, hcDAF12 ag 3, hgDAF12 ag 13* and LXRb DAF12 ctr 0.
For Cc1ccc(/C=C2/CCc3c([nH]c4ccccc34)C2=O)cc1 the results were ssDAF-12 act 1, hgDAF-12 ag 18*, DAX1 inh-1 5.3*, hcDAF-12 act 10*, DAX1 inh-2 3, DAX1 conf 24*, SF1 AF2mut Luc 9.1*, LXRb hcDAF ctr 2, hcDAF12 ag 5.8*, hgDAF12 ag 22* and LXRb DAF12 ctr 1.
For O=C(NN=Cc1ccc(Cl)cc1Cl)c1ccccc1 the results were ssDAF-12 act 1, hgDAF-12 ag 17*, DAX1 inh-1 5.5*, hcDAF-12 act 3, DAX1 inh-2 3, DAX1 conf 11*, SF1 AF2mut Luc 5.8*, hgDAF12 ag 16* and LXRb DAF12 ctr 1.
CCCCCCCCN1C(=O)[C@@H](CC(=O)NCC2CCCCC2)C[C@@]2(C(=O)OC)C1=C[C@H](C1CCCC1)O[C@@H]2C was read as ssDAF-12 act 0, hgDAF-12 ag 7, DAX1 inh-1 0 and hcDAF-12 act 0.
For Cc1ccc(S(=O)(=O)N2O[C@@H](c3ccccc3)C[C@H]2CON2C(C)(C)CCCC2(C)C)cc1 the results were ssDAF-12 act -1, hgDAF-12 ag 0 and hcDAF-12 act -1.
